Source: PubChem (National Center for Advancing Translational Sciences (NCATS))
In the library only some 3.5% were active in any assay of this set; here they are far more common.
JMJD2E inh: JMJD2E (human) inhibition; B2RXH2; JMJD2E catalytic domain, FDH-coupled NADH fluorescence (FDH is formaldehyde dehydrogenase); Potency, µM (top dose mostly 57.1 µM), without a hit: top-dose activity change, negative = inhibition, actives largely listed as inhibitors; actives 1.6% (n = 230,000); active means well fitted inhibition curve with a large enough effect, not every such curve was filed as active; inconclusive means small, poorly fitted or top-dose-only effect, or another doubt; inactive means no such curve, though single readings can be large or run the other way;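 further: 0% = wells with enzyme and -100% = buffer wells without enzyme; nearly all actives have a fitted effect of over 50% in size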
Tau FP inhib: inhibitors of human tau fibril formation. P10636. K18 P301L tau heparin fibrillization, Alexa594 FP, 6 h. Potency, µM (highest dose often 57.7 µM), for the others: at the top dose activity, negative = inhibition, most hits filed as inhibitors. actives 0.39% (n = 280,000). AID 1468; further: nearly all actives have a fitted effect of over 55% in size
Target sequence (P10636 561-689 P618L limits assumed): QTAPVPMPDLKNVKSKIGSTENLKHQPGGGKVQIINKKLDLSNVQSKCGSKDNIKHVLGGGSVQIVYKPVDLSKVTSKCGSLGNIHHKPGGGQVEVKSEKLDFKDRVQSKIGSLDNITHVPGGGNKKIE
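Heparin (20 uM) drove fibril formation of recombinant tau K18 P301L, 15 uM unlabeled with 0.24 uM Alexa 594 label, for 6 hr at 37 C in 100 mM sodium acetate pH 7. Fluorescence polarization (555/632 nm) read 1 hr after 30 uM ThT.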
TRb SRC2 PPI: disrupts binding of human TR beta to SRC2; P10828; TRbeta-SRC2 peptide binding, fluorescence polarization; receptor liganded with 1 µM T3; Potency, µM (top dose mostly 106 µM), inactives show at the top dose activity change, negative = inhibition, usual class: inhibitors; actives 0.065% (n = 280,000);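 further: plate controls were bound peptide for no effect and peptide without receptor for full effect; nearly all actives have a fitted effect of over 50% in size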
Target sequence (P10828 whole entry, looked up): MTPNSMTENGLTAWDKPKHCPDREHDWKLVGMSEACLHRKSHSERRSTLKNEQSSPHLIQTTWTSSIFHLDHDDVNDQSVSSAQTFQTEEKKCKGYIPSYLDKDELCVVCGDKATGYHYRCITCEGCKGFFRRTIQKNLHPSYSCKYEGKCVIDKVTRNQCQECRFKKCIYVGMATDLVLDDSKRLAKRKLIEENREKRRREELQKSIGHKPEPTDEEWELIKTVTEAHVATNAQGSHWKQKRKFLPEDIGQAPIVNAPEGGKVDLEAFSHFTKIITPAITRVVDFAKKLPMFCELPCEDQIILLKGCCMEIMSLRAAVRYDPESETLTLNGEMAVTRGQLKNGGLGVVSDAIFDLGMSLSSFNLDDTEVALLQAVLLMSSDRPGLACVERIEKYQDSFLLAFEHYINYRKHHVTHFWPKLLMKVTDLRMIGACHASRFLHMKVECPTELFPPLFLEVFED
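Assay buffer: 20 mM Tris-HCl, 100 mM NaCl, 10% glycerol, 1 mM EDTA, 0.01% NP-40, 1 mM DTT, 1 uM T3, 5% DMSO; TRb LBD 0.6 uM, Texas Red SRC2 20 nM; FP after 5 hr.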
TR SRC2 fluor cs: Texas Red fluorescence interference in TRb-SRC2 counter-screen. TRb/SRC2 Texas Red total fluorescence interference. actives 0.29% (n = 280,000). Potency, µM (doses to about 106 µM), for the others: top-dose fluorescence change, negative = quenching. AID 1479; active means well fitted curve in either direction with a large enough effect; inconclusive means small, poorly fitted or top-dose-only effect
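Human TRβ ligand-binding domain (0.6 uM) and Texas Red SRC2 peptide (20 nM) in Tris buffer with 1 uM T3 and 5% DMSO were incubated with pinned compound for 5 hr at ambient temperature. Total fluorescence was computed as S + 2P (555/632 nm).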
Tau fluor counter: counter-screen for tau fibril formation inhibitors; tau K18 P301L Alexa594 fluorescence, heparin fibrillization; Potency, µM (titrated, usually from 57.7 µM), for inactives: top-dose activity change, negative = decrease; actives 0.93% (n = 280,000); AID 1463; further: nearly all actives have a fitted effect of over 55% in size
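Human K18 P301L tau (15 uM unlabeled plus 0.24 uM Alexa 594-labeled, final) in 100 mM sodium acetate pH 7 was mixed with compound and 20 uM heparin and incubated 6 hr at 37 C.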
Tau ThT inhib: inhibitors of human tau fibril formation, thioflavin T binding | actives 2.1% (n = 270,000) | Potency, µM (top dose mostly 57.4 µM), inactives show at the top dose activity, negative = inhibition, most hits filed as inhibitors | AID 1460 | P10636 | recombinant tau K18 P301L (four-repeat tau fragment), heparin-induced fibrillization, ThT fluorescence; further: nearly all actives have a fitted effect of over 55% in size
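K18 P301L tau (15 uM + 0.24 uM Alexa 594-tagged), heparin 20 uM, NaOAc pH 7, 6 h 37 C; ThT 30 uM, 1 h RT, ex 450/em 510 nm.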
An asterisk follows results filed as active; ? = inconclusive; / = not tested or not shown; ! = not active in a repeat; [ ] = remark or other dose. Unless noted, the call rests on the fitted dose curve; in most records, active means well fitted curve in the direction sought with a large enough effect; inconclusive means small, poorly fitted or top-dose-only effect, or another doubt; inactive means no such curve, though single readings can be large; an effect the other way counts as inactive or inconclusive. Unless noted, on the % scale 0 is the no-effect control and ±100 the full control effect; potency means the concentration at half of the fitted maximal effect.

SMILES	JMJD2E inh	Tau FP inhib	TRb SRC2 PPI	TR SRC2 fluor cs	Tau fluor counter	Tau ThT inhib
CC1CN(C(=O)C2CCCN2S(=O)(=O)c2ccc(Cl)cc2)CC(C)O1 (stereo unspecified)	6.9%	-6.4%	-2.2%	-5.7%	-3.0%	-0.9%
CC(C)CNC(=O)CCc1c[nH]c2ccccc12	17.2%	?	-7.4%	-4.1%	-1.9%	?
COc1ccc(N=Cc2[nH]c3ccccc3c2O)cc1	?	?	4.7%	-2.1%	-26.9%	17.8µM*
Cc1ccc(C(=O)NC(=S)/C=C2\N(C)c3ccccc3C2(C)C)cc1	-9.6%	2.7%	0.8%	3.4%	-16.0%	10µM*
O=c1c(O[C@@H]2O[C@H](CO)[C@@H](O)[C@H](O)[C@H]2O)c(-c2ccc(O)c(O)c2)oc2cc(O)cc(O)c12	12.6µM*	-4.6%	8.5%	-9.0%	-27.0%	?
O=C(Nc1cccc([N+](=O)[O-])c1)c1ccncc1	5.5%	4.9%	1.2%	-1.0%	-5.2%	-3.4%
O=C(O)C1CCC(NSc2ccccc2[N+](=O)[O-])CC1 (stereo unspecified)	-8.3%	17.8µM*	-0.9%	-1.4%	-18.6%	15.8µM*
CCCCCCCC/C=C\CCCCCCCC(=O)NCCc1ccc(O)c(O)c1	20µM*!	?	11.0%	-3.7%	14.1µM*![quencher]	?
Cc1ccc(-c2nc(-c3cccs3)c(-c3cccs3)[nH]2)cc1	/	7.3%	1.5%	0.8%	?	-10.4%
O=C(CSc1nc(-c2ccc(F)cc2)cs1)NCCN1C(=O)CSC1=O	3.3%	-7.7%	1.8%	0.9%	-11.2%	-3.4%
O=C(COc1cccc(NC(=O)c2cccc([N+](=O)[O-])c2)c1)c1ccc(F)cc1	-4.4%	-3.8%	0.3%	-6.7%	?	?
O=C(O)c1ccccc1N/N=C\c1ccnc2ccccc12	-8.0%	10.7%	-7.3%	-22.0%	-23.9%	5.01µM*
CCOc1cc(C2NC(=O)c3c(sc4c3CCN(C)C4)N2)ccc1OC(=O)c1ccc(Br)cc1 (stereo unspecified)	/	-9.1%	-3.8%	?	-8.9%	?
COc1cccc(CNC(=O)CSc2nc(=O)[nH]c3c2CCC3)c1	/	-8.6%	-1.9%	0.9%	-9.0%	-10.8%
Nc1c[n+](N2CCOCC2)no1	1.9%	?	-1.5%	0.6%	-21.0%	7.08µM*
COc1ccccc1CNC(=O)c1c(N)n(CCCN2CCOCC2)c2nc3ccccc3nc12	?	-7.9%	?	-19.3%	?	25.1µM*
COc1ccc(C2C(=O)N(C3CCCCC3)CC(=O)N2C2CCCCC2)cc1 (stereo unspecified)	-8.5%	2.3%	-2.4%	-1.7%	-6.1%	-3.6%
Cc1cccc(NC(=S)N=Nc2c(O)[nH]c3ccccc23)c1	-0.5%	-1.0%	-1.6%	-3.2%	14.1µM*[quencher]	7.94µM*
O=C(CSc1ncc(-c2ccccc2)[nH]1)Nc1ccccc1F	-4.1%	10.7%	-5.6%	-1.1%	?	-20.8%
OC1CC(c2ccco2)NC2(CCCCC2)C1 (stereo unspecified)	22.4µM*	7.5%	-19.5%	4.3%	-6.1%	-0.6%
NC(=O)c1cccc(-c2cc(Nc3ccc(OC(F)(F)F)cc3)ncn2)c1	?	28.2µM*	-4.1%	-2.2%	?	?
COc1ccc(OC)c(CNC(=O)c2cc(S(=O)(=O)N3CCC(C)CC3)cn2C)c1	/	2.7%	1.5%	?	1.1%	4.3%
C[C@@H]1O[C@@H](OC[C@H]2O[C@@H](Oc3c(-c4ccc(O)c(O)c4)oc4cc(O)cc(O)c4c3=O)[C@H](O)[C@@H](O)[C@@H]2O)[C@H](O)[C@H](O)[C@H]1O	14.1µM*	-8.2%	-1.0%	-9.2%	-22.9%	?
Cc1cc(-c2csc(NC(=O)c3cccc(S(=O)(=O)N(C)C)c3)n2)c(C)n1-c1ccccc1	12.6µM*	-5.0%	9.0%	-9.9%	?	?
CCOc1ccc(-c2cnc(NCc3ccc(OC)cc3OC)n2C)cc1	/	4.8%	2.4%	6.1%	-0.6%	-17.2%
SMILES	JMJD2E inh	Tau FP inhib	TRb SRC2 PPI	TR SRC2 fluor cs	Tau fluor counter	Tau ThT inhib
CC(C)COc1ccc(-c2nn(-c3ccccc3)cc2C(=O)Nc2nccs2)cc1	-23.9%	14.1µM*	2.5%	-7.0%	?	14.8%
O=[N+]([O-])c1cc(Cl)cc(/C=N/NC(=S)Nc2ccc(S(=O)(=O)N3CCOCC3)cc2)c1O	25.1µM*	6.1%	3.8%	-15.1%	?	10µM*
COc1ccc(Nc2ncc(C(=O)O)c3ccccc23)cc1	-2.7%	3.2%	-16.2%	-2.3%	-14.2%	-17.3%
O=C(COc1ccccc1)NC(=S)Nc1cccc([N+](=O)[O-])c1	-0.4%	13.2%	?	0.891µM*[quencher]	-5.3%	-2.0%
CCc1ccc(NC(=O)COC(=O)CCc2nc3cc(S(=O)(=O)N(CC)CC)ccc3n2C)cc1	9.9%	6.3%	7.2%	4.7%	-15.1%	-9.0%
CCOc1ccccc1NC(=O)C(=O)N/N=C/c1ccc([N+](=O)[O-])cc1	17.3%	-5.6%	1.4%	-1.5%	-18.0%	-14.8%
COc1ccccc1NC(=O)CSC(N)=O	-3.8%	?	0.8%	0.4%	-20.2%	31.6µM*
CN1CCc2c(sc3c2C(=O)NC(c2cccc(OC(=O)c4cccs4)c2)N3)C1 (stereo unspecified)	?	-2.0%	1.8%	5.0%	-14.6%	?
CCOc1ccc(CCNC(=O)c2cnc3sc(N(CC)CC)nn3c2=O)cc1OCC	/	-4.0%	-18.2%	?	1.9%	-3.0%
S=C(c1ccc(-c2cccc(Cl)c2)o1)N1CCOCC1	-12.3%	-11.3%	-6.5%	0.8%	?	15.8µM*
Cc1ccc(-c2nnc(SCC(=O)N3CC(C)CC(C)C3)o2)cc1C (stereo unspecified)	-12.0%	0.2%	5.7%	-3.0%	-5.2%	?
COC(=O)c1ccc(Cl)cc1NC(=O)N1CC=C(c2c[nH]c3ccccc23)CC1	/	-0.2%	1.7%	0.7%	11.2µM*[quencher]	?
Cc1ccc(Nc2cc(-c3ccccc3)nc(C)n2)cc1	/	3.0%	-3.2%	-21.3%	?	-5.7%
O=S(=O)(NCc1ccc(F)cc1)c1ccc2[nH]c3c(c2c1)CCCC3	/	9.9%	-1.4%	2.6%	12.6µM*[quencher]	-5.3%
Cc1ccc(-n2c(=O)c3c(cnn3C)n(CC(=O)Nc3cccc(Cl)c3)c2=O)cc1	/	-18.1%	3.3%	-1.7%	?	3.1%
CCN1CCN(c2cc(C)c3cc(NC(=O)/C=C/c4cccc(Cl)c4)ccc3n2)CC1	/	3.0%	0.1%	-5.5%	3.55µM*[quencher]	3.16µM*
COc1ccccc1C(=O)Nc1sc(Nc2ccccc2)nc1C(N)=O	/	?	4.6%	-5.3%	7.08µM*[quencher]	3.16µM*
Brc1ccc(-c2csc(N3CCc4ccccc4C3)n2)cc1	-1.7%	6.5%	-9.8%	-4.1%	-25.2%	?
O=C(NC1CCCCCC1)C1CCN(C(=O)N2CCOc3ccccc32)CC1	/	?	2.5%	-0.3%	7.08µM*[quencher]	10.5%
